Most compounds without a hit are left out; they make up all but 5.7% or so of the library.
Myeloid diff MLP: compounds promoting myeloid differentiation. ER-HoxA9 myeloid progenitors, lysozyme-GFP differentiation, flow cytometry. calls only at 10 µM. hit rate 1% among 360,000;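 active means normalized GFP-positive differentiation at or above the plate's own cutoff, the solvent-only control mean plus 3 SD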;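 further: cells exposed to compound for four days before flow analysis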
FAS-TE inh: inhibitors of human fatty acid synthase thioesterase domain. P49327. recombinant FAS-TE, OMFH fluorogenic substrate, fluorescence endpoint. inhibition, % at 15 µM. hit rate 0.67% among 360,000;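 active means compounds whose normalised, plate-corrected inhibition of enzyme fluorescence in the single-dose primary screen is 50% or more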
GRIN3A LBD mod: modulates the human NR3A ligand-binding domain; NR3A LBD differential scanning fluorimetry, Tm shift; 0% = protein alone, 100% = glycine-bound protein; Tm shift relative to glycine control, % at 25 µM; hit rate 2.5% among 340,000;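 active means melting temperature shift of at least 10% of the positive control shift, at one fixed dose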
rCAG binder: molecules binding r(CAG) RNA repeats; r(CAG) RNA repeat, TO-PRO-1 dye displacement fluorescence; inhibition, % at 3 µM; hit rate 1.3% among 370,000; AID 651821;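 active means inhibition above the plate cutoff, the mean of all test compounds on that plate plus 3 SD, cut at about 35% in these data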;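 further: higher means more dye released from RNA so lower well fluorescence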
MPTP inh: permeability transition pore inhibition. hit rate 1.4% among 360,000. inhibition, % at 10 µM. isolated mouse mitochondria, Ca2+ swelling absorbance, 30 min;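 active means inhibition of 50% or more, scaled per plate between neutral and stimulator controls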
rCAG binder conf: r(CAG) RNA repeat binding, confirmation; shares compounds with rCAG binder; TO-PRO-1 dye displacement fluorescence; inhibition, % at 3 µM; hit rate 70% among 4,300;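 active means inhibition above a per-plate cutoff, the mean inhibition of sample wells plus 3 SD, cut at about 35% in these data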;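 further: loss of TO-PRO-1 fluorescence as compound displaces dye from 1x1 AA loop RNA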
DNA CAG counter: DNA CAG dye complex inhibition counter-screen. AID 652068. hit rate 94% among 4,300. d(CAG) DNA oligo TO-PRO-1 dye displacement, fluorescence. inhibition, % at 3 µM. shares compounds with rCAG binder;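 active means inhibition above its plate's cutoff, the mean test-well inhibition plus 3 SD, cut at about 4.8% in these data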;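 further: hits displace the dye from DNA and so lower well fluorescence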
dCAG dye DR: DNA CAG dye complex inhibition, dose response counter-screen | IC50, µM | shares compounds with rCAG binder | hit rate 20% among 250 | DNA CAG/GTC duplex TO-PRO-1 dye displacement fluorescence; in the data active means IC50 below about 10 µM
Large screens that a line does not name were inactive (follow-up assays come after a bar, where shown).

Cc1cccc(NS(=O)(=O)c2nnc(NC(=O)C3CCCCC3)s2)c1	rCAG binder 37.2 | rCAG binder conf inactive | DNA CAG counter 5.3
Cc1ccc(-c2cc(C(=O)NCc3ccccn3)c3ccccc3n2)cc1C	none
O=C(Oc1ccc(/C=N/NC(=O)c2ccccc2F)cc1)c1ccccc1	none
CCN(CC)S(=O)(=O)c1ccc(NS(=O)(=O)c2ccc(OC)c([N+](=O)[O-])c2)cc1	rCAG binder 42.5 | rCAG binder conf inactive | DNA CAG counter inactive
O=C(Nc1cccc(S(=O)(=O)NC2=NCCC2)c1)c1cc(-c2ccco2)nc2ccccc12	rCAG binder 41 | rCAG binder conf 43 | DNA CAG counter 25
COc1ccc(Cl)cc1-c1cc(C(=O)NCc2cc(C(F)(F)F)cc(C(F)(F)F)c2)[nH]n1	none (no result: GRIN3A LBD mod)
Cc1cccc(-c2cc3nc4c(c(N5CCOCC5)n3n2)CCCC4)c1	none
N#C/C(=C\c1ccc([N+](=O)[O-])o1)C(=O)Nc1ccc(F)cc1	Myeloid diff MLP inconclusive, rCAG binder 51.6 | rCAG binder conf inactive | DNA CAG counter 14.0
O=C(/C=C/c1ccccc1)Nc1scc(-c2ccccc2)c1C(=O)O	rCAG binder 55 | rCAG binder conf inactive | DNA CAG counter 6.0
O=C(Cc1nnc(NC(=O)Nc2ccc(F)cc2)s1)Nc1ccccc1	GRIN3A LBD mod 25.4, rCAG binder 37.6 | rCAG binder conf inactive | DNA CAG counter 14.8
O=C(Nc1ccccc1)Nc1nnc(Cc2ccc(F)cc2)s1	rCAG binder 35.8 | rCAG binder conf inactive | DNA CAG counter 12.3
CCOc1ccc(-n2c(O)c(/C=N/NC(=O)C3COc4ccccc4O3)c3ccccc3c2=O)cc1 (configuration not stated)	rCAG binder 76 | rCAG binder conf 74 | DNA CAG counter 37
CCc1ccc(-c2csc3ncn(Cc4ccc(C(=O)O)cc4)c(=O)c23)cc1	rCAG binder 34.8 | rCAG binder conf inactive | DNA CAG counter 7.7
Cc1ccc(C2(C)NC(=O)N(CC(=O)Nc3ccc(-c4nc5ccc(C)cc5s4)cc3)C2=O)cc1 (configuration not stated)	none
O=C(Nc1ccccc1O)c1c(O)c2c([nH]c1=O)CCCC2	GRIN3A LBD mod 14, rCAG binder 44 | rCAG binder conf 40 | DNA CAG counter 27
FC(F)(F)c1ccc(Cn2ccc3ccc(-c4ccc5ccn(Cc6ccc(C(F)(F)F)cc6)c5c4)cc32)cc1	none (no result: Myeloid diff MLP, FAS-TE inh, GRIN3A LBD mod, MPTP inh)
Cn1c(-c2ccccc2)c(Sc2ccccc2)c2cc(-c3ccc4[nH]ccc4c3)ccc21	none (no result: GRIN3A LBD mod)
O=C(O)CN1C(=O)/C(=C\c2cc(Br)ccc2OCc2ccc(F)cc2)SC1=S	GRIN3A LBD mod 28.8, rCAG binder 81.2 | rCAG binder conf 89.4 | DNA CAG counter 60.7
COc1cc(C2C(C#N)=C(N)Oc3c2ccc2ccccc32)ccc1OCC(=O)Nc1ccc(C)cc1 (configuration not stated)	rCAG binder 38 | rCAG binder conf inactive | DNA CAG counter 13
COc1ccc(CC(=O)N2CCN(C(=O)c3ccc4nc(C)n(C5CCCC5)c4c3)CC2)cc1	none (no result: Myeloid diff MLP, FAS-TE inh, GRIN3A LBD mod, MPTP inh)
Cc1ccc2nc(-c3ccc(NC(=O)COCC(=O)O)cc3)sc2c1	rCAG binder 42 | rCAG binder conf inactive | DNA CAG counter 8.3
CC1(C(=O)NS(=O)(=O)c2ccc3ccccc3c2)CCN1C(=O)CC1CCCCC1 (configuration not stated)	rCAG binder 39.0 (no result: GRIN3A LBD mod) | rCAG binder conf 57.4 | DNA CAG counter 20.4
COC(=O)[C@]1(Cc2ccccc2)N[C@H](c2ccc(-c3cc(C(C)=O)cs3)cc2)[C@@H]2C(=O)N(C)C(=O)[C@@H]21	none
O=C(NC1CCCCN(Cc2cccc(Cl)c2)C1=O)c1ccc(F)c(F)c1 (configuration not stated)	none (no result: Myeloid diff MLP, FAS-TE inh, GRIN3A LBD mod, MPTP inh)
O=C(NNc1c(Cl)cccc1Cl)c1ccno1	none
N#Cc1cc2ccccc2nc1SCc1cccnc1	none
COc1ccc(CCN(Cc2cccs2)S(=O)(=O)c2ccc(C(=O)O)cc2)cc1OC	rCAG binder 36 | rCAG binder conf 37 | DNA CAG counter 5.5
Cc1csc(NC(=O)c2cc(-c3ccco3)nc3ccccc23)n1	rCAG binder 44 | rCAG binder conf 46 | DNA CAG counter 20
CC(OC(=O)C1=Cc2ccccc2OC1)C(=O)NCC1CCCO1 (configuration not stated)	rCAG binder 71.2 | rCAG binder conf 78.1 | DNA CAG counter 44.0
CC(=O)c1sc(-c2ccccc2)cc1NS(=O)(=O)c1ccccc1	rCAG binder 82.6 | rCAG binder conf inactive | DNA CAG counter inactive
CCC(C(=O)O)n1nnc(-c2ccc(-c3ccc(OC)cc3)cc2)n1 (configuration not stated)	rCAG binder 47.8 | rCAG binder conf 35.8 | DNA CAG counter 10.2
CCc1cccc(OCC(=O)Nc2ccc(C(=O)O)cc2NC(=O)COc2cccc(CC)c2)c1	rCAG binder 78 | rCAG binder conf 72 | DNA CAG counter 36
Cc1ccc2nc(-c3ccc(Cl)cc3)c(Cc3ccccn3)n2c1	none (no result: GRIN3A LBD mod)
O=C(O)C(Cc1ccccc1)N1C(=O)/C(=C/C=C/c2ccco2)SC1=S (configuration not stated)	rCAG binder 90 | rCAG binder conf 92 | DNA CAG counter 68
O=C(O)CCCC[n+]1ccccc1	none (no result: Myeloid diff MLP, FAS-TE inh, GRIN3A LBD mod, MPTP inh)
C[N+](C)(C)CCN1CCc2ccccc21	none (no result: GRIN3A LBD mod)
CCCCN1CN2CCc3ccccc3C2CS1(=O)=O (configuration not stated)	none (no result: Myeloid diff MLP, FAS-TE inh, GRIN3A LBD mod, MPTP inh)
Cc1ccnc(NS(=O)(=O)c2ccc(NC(=O)c3cc(-c4ccccc4)nc4ccccc34)cc2)n1	rCAG binder 45 | rCAG binder conf 56 | DNA CAG counter 16
O=C(NCCc1ccccc1Cl)[C@@H]1CCCN1C(=O)[C@H](Cc1cccnc1)NC(=O)N1CCOCC1	none (no result: Myeloid diff MLP, FAS-TE inh, GRIN3A LBD mod, MPTP inh)
CCC[C@@H](/C=C/C(=O)OC(C)(C)C)Sc1ccc(N)cc1	none (no result: Myeloid diff MLP, FAS-TE inh, GRIN3A LBD mod, MPTP inh)
COC(=O)[C@]12C[C@H](CC(=O)NCc3ccc(C)o3)C(=O)N(Cc3cccc4ccccc34)C1=C[C@H](COCc1ccccc1)O[C@@H]2C	none (no result: Myeloid diff MLP, FAS-TE inh, GRIN3A LBD mod, MPTP inh)
O=C(O)c1cc(-c2ccc3ccccc3n2)nc2ccccc12	none (no result: GRIN3A LBD mod)
Cc1ccc(C(=O)NCCSC(C)(C)C)cc1	none
COc1cc(/C=N/NC(=O)Cc2nnc(NC(=O)c3ccccc3)s2)ccc1O	rCAG binder 37.9 | rCAG binder conf inactive | DNA CAG counter 7.5
C[C@@H]1O[C@@H](OC[C@H]2O[C@@H](Oc3c(-c4ccc(O)c(O)c4)oc4cc(O)cc(O)c4c3=O)[C@H](O)[C@@H](O)[C@@H]2O)[C@H](O)[C@H](O)[C@H]1O	none
CC(C)C1=CC2C3C(=O)N(c4ccccc4)C(=O)C3C1C(=O)C2(C)O (configuration not stated)	none (no result: Myeloid diff MLP, FAS-TE inh, GRIN3A LBD mod, MPTP inh)
O=C(Nc1nnc(C2CC2)o1)c1ccc(S(=O)(=O)N2CCCc3ccccc32)cc1	rCAG binder 35.6 | rCAG binder conf inactive | DNA CAG counter 11.0
CCc1nnc(NS(=O)(=O)c2ccc(NC(=O)c3ccco3)cc2)s1	none
Cc1cc(C)cc(CC(=O)N2CCC2(C)C(=O)NS(=O)(=O)c2cccc(OC(F)F)c2)c1 (configuration not stated)	none (no result: GRIN3A LBD mod)
